Laboratory results published in PubChem BioAssay AID2685 (National Center for Advancing Translational Sciences (NCATS), 2010).
Among all 320,000 compounds or so, about 2,100 (0.66%) were called active. Roughly 53% stayed inconclusive and do not appear here. Calls come from the whole dose curve; as a rule, active = well fitted inhibition curve with a large enough effect in the signal ratio, with a control signal flat (not every such curve was filed as active); inconclusive = small, poorly fitted or top-dose-only effect, or effect the other way, or a change in a side signal; inactive = flat fitted curve, though single readings scatter; the % refers to the signal ratio. This excerpt belongs to a sample that is enriched for actives.

Experiment: qHTS Assay for Lipid Storage Modulators in Drosophila S3 Cells;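 for cell number change: cells counted by Cell Tracker Red CMTPX staining in the red channel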; for lipid storage change, negative = inhibition: % is set by controls: 0 for no effect and ±100 for the full control effect
Settings: BODIPY lipid droplet fluorescence, 18-24 h, cells fed with added oleic acid; cell number change: measured here: cell count max response; series mostly up to 46.1 µM; lipid storage change, negative = inhibition: at the top concentration
Method in brief: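 Drosophila S3 cells loaded with oleic acid (400 uM, as added) and compounds at several concentrations; lipid droplets imaged by 488-nm laser-scanning cytometry, 500–530 nm intensity and object ratio to cell channel. Percent activity normalized to 20 uM Triacsin C.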
Potency is the fitted concentration of half-maximal effect.

Compound | lipid storage change, negative = inhibition | cell number change [%] | Potency | outcome
COc1cc2[nH]c(=O)n(Cc3ccc(C(=O)N4CCC(N5CCCCC5)CC4)cc3)c(=O)c2cc1OC | – | -3.59 | 0.411 µM (active) | –
COc1ccc(/C(C)=C2\SC(=S)N(CCC(=O)O)C2=O)cc1 | – | 7.05 | 16.4 µM (active) | –
CCOC(=O)C1=C(C)NC(=O)NC1C (stereo not drawn) | – | -10.2 | 5.17 µM (active) | –
CCOc1ccc2nc(NCCNC(=O)CC)c(C#N)cc2c1 | 16.4% (inactive) | 0.214 | – | –
CC1(C)CC(=O)C2=C(C1)Oc1ncn(Cc3ccco3)c(=N)c1C2c1ccccc1 (stereo not drawn) | 19.1% (inactive) | -0.936 | – | –
O=C(C1CC(=O)N(c2ccccc2)C1)N1CCN(C2=NS(=O)(=O)c3ccccc32)CC1 (stereo not drawn) | – | – | – | inactive
FC(F)(F)c1cc(C(F)(F)F)c2ccc(N3CCOCC3)nc2n1 | 1.42% (inactive) | 4.12 | – | –
CCc1ccc(C(=O)NNC(=O)c2ccc(OCC(=O)N3CCOCC3)c(OC)c2)cc1 | -4.56% (inactive) | -13.6 | – | –
O=C(OCCOCCN=C1NS(=O)(=O)c2ccccc21)C1CC(=O)N(c2ccccc2)C1 (stereo not drawn) | – | – | 8.2 µM (active) | –
CC(=O)C1=C(O)C(=O)N(CCc2c[nH]c3ccccc23)C1c1cccc(O)c1 (stereo not drawn) | – | -19.8 | 20.6 µM (active) | –
CC1CCN(S(=O)(=O)c2ccc3c(c2)N(CC(=O)NCCN2C(C)CCCC2C)C(=O)CS3)CC1 (stereo not drawn) | -11.8% (inactive) | – | – | –
COc1ccccc1CN1CCCCCC1 | 4.08% (inactive) | 10.4 | – | –
CC(C)CSc1nc2c(c(=O)[nH]c(=O)n2C)n1CCc1ccccc1 | – | 0.065 | – | inactive
O=C(NC1CCCCC1)C(c1ccncc1)N(C(=O)Cc1cccs1)c1ccccc1 (stereo not drawn) | 12.7% (inactive) | 12.4 | – | –
COc1ccc(CCNC(=O)CN2C(=O)c3ccccc3S2(=O)=O)cc1 | – | 8.78 | – | inactive
O=C1CC(c2ccc3c(c2)OCCO3)Oc2ccccc21 (stereo not drawn) | 9.86% (inactive) | 8.06 | – | –
Cc1nc2ccccc2n1CSc1ccccc1 | 5.97% (inactive) | 7.45 | – | –
Cc1ccc(C=Nc2ccccc2C(N)=O)o1 | 8.66% (inactive) | -8.21 | – | –
CN(C(=O)COC(=O)c1ccc2c(c1)NC(=O)CS2)C1CCS(=O)(=O)C1 (stereo not drawn) | – | 4.6 | – | inactive
O=C(CSc1ncn[nH]1)N1CCN(S(=O)(=O)c2ccccc2)CC1 | – | 11.4 | – | inactive
O=C(O)C1CCCN1C(=O)OCc1ccccc1 (stereo not drawn) | -4.77% (inactive) | 12.4 | – | –
CC(=O)Nc1cccc(C(=O)NC(C)c2ccc(-n3ccnc3)cc2)c1 (stereo not drawn) | – | – | – | inactive
Cc1nc(NCC2CCCO2)c2nnn(Cc3c(F)cccc3Cl)c2n1 (stereo not drawn) | 5.75% (inactive) | -5.53 | – | –
CCCS(=O)(=O)N1CCCC(C(=O)Oc2ccc(Cl)cc2)C1 (stereo not drawn) | 4.15% (inactive) | 14 | – | –
CN(C)CC(=O)N1c2ccccc2CCc2ccc(NC(=O)c3ccc(N)cc3)cc21 | – | – | – | inactive
CC(NC(=O)c1ccccc1)C(=O)NC1=NCCS1 (stereo not drawn) | -13.9% (inactive) | -3.51 | – | –

Compound | lipid storage change, negative = inhibition | cell number change [%] | Potency | outcome
CC(Sc1nccn1C)C(=O)Nc1ccc(C(N)=O)cc1 (stereo not drawn) | -16.1% [at 0.0737 µM] (inactive) | 24.6 | – | –
COC(=O)C(C)SC1=N/C(=C/c2ccc(-n3cncn3)cc2)C(=O)N1 (stereo not drawn) | -24.9% (inactive) | -12.1 | – | –
O=C1Nc2ccc(Br)cc2C1(O)c1ccccc1 (stereo not drawn) | 3% (inactive) | 20.9 | – | –
O=C(CCCO)c1ccc2c(c1)OCCO2 | – | -5.61 | 18.4 µM (active) | –
CCOC(=O)/C(=N\Nc1ccc(C(C)=O)cc1)c1csc(Nc2ccccc2)n1 | – | 17.1 | 16.4 µM (active) | –
COc1cccc2c1OC1(C)CC2NC(=O)N1c1cccc(C(=O)N2CCN(c3ccccc3)CC2)c1 (stereo not drawn) | 0.139% (inactive) | 3.44 | – | –
Cc1cc(C)nc(NC(=O)c2c(Cl)cccc2Cl)n1 | -9.48% (inactive) | 0.843 | – | –
C=C(C)C(=O)N1CC2(CC(c3cccc(NC(=O)CC(c4ccccc4)c4ccccc4)c3)=NO2)C[C@H]1C(N)=O (stereo partly drawn) | 7.73% (inactive) | -5.55 | – | –
CCCS(=O)(=O)N1CCC(C(=O)NCC2CCCO2)CC1 (stereo not drawn) | – | – | – | inactive
COc1cccc(C(=O)COc2cccc(NC(=O)c3cccc([N+](=O)[O-])c3)c2)c1 | – | 20 | 18.4 µM (active) | –
CN(CCCNC(=O)COc1cc(=O)n(C)c2ccccc12)Cc1ccccc1 | 6.06% (inactive) | 1.19 | – | –
Cc1nn(-c2ccccc2)c2[nH]c(=O)c(CNc3ccc(N4CCOCC4)cc3)cc12 | 21.5% (inactive) | -0.634 | – | –
CC1(C)CC(N2CCN(C(c3ccccc3)c3ccccc3)CC2)=CC(=[N+]2CCCCC2)C1 | – | -24.2 | 2.06 µM (active) | –
O=C1CCCN1CCNC(=S)Nc1ccccc1 | – | -13 | – | inactive
CC(=O)Nc1ccc(C(=O)NNC(=O)c2ccc(Cl)cc2)cc1 | – | – | – | inactive
Cc1oc(C(=O)O)cc1COc1cccc2cccnc12 | – | 7.93 | 6.51 µM (active) | –
COc1ccc(NC(=O)C2CCN(S(=O)(=O)c3cccc4cccnc34)CC2)cc1OC | -9.44% (inactive) | -22.5 | – | –
COC(=O)c1ccc(NC(=S)NCc2ccco2)cc1 | -4.68% [at 9.22 µM] (inactive) | -29.4 | – | –
Cc1cc(C)cc(-n2c(C)cc(/C=N/NC(=O)c3ccncc3)c2C)c1 | -9.31% (inactive) | -4.41 | – | –
CCc1ccc(NC(=O)c2sc3nc4n(c(=O)c3c2C)CCC4)cc1 | – | -24 | 2.31 µM (active) | –
COC(=O)c1ccc(C23CC4(C2)[C@H](CN(CC2CCCCC2)[C@@H]4c2ccccc2)C3c2ccccc2)cc1 (stereo partly drawn) | 11.9% (inactive) | 12.7 | – | –
Cc1ccc(S(=O)(=O)N2CCC(C(=O)Nc3ccccc3N3CCCC3)CC2)cc1 | 10.2% (inactive) | – | – | –
Brc1ccc(CSc2nnc(-c3ccco3)o2)cc1 | 4.11% (inactive) | -8.74 | – | –
COc1ccc(/C=C2\N=C3CCCCCN3C2=O)cc1OC | 23.1% (inactive) | -0.0934 | – | –
CCOC(=O)CSc1nc2c(c(=O)n1-c1ccc(OC)cc1)SCC2 | 11.4% (inactive) | – | – | –
